In PubChem BioAssay AID1159580 (chemical genetic matrix, 2015):
Where “and” joins values, the source holds several entries; their conditions need not be identical. Equal entries are not always repeated. The campaign covered roughly 5,500 compounds. About 2,000 (36%) were called active. About 18% were inconclusive and are not listed. Cut-off read from the data, not from the text of the source: active = normalized growth mostly below about 0.91 (no sharp cut-off); inconclusive = no clear call, values can overlap the other calls; inactive = mostly above about 0.92. The list shows a part of the results.

Assay: chemical genetic growth profiling, strain panel (AID 1159580);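 note: tested at 20 µM; growth read once vehicle control cultures reached saturation at 30 °C; 1 = growth at the plate median or of vehicle wells; lower values mean less growth of the strain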
Details: S. cerevisiae deletion strains, growth OD

Measured: normalized growth

c1ccc([C@H]2CN3CCSC3=N2)cc1
inactive: locus YAL013W, strain DEP1, stronger effect = lower value 1.01 | locus YAL021C, strain ccr4, stronger effect = lower value 1.01 | locus YAL026C, strain drs2, stronger effect = lower value 1.01 | locus YAL030W, strain snc1, stronger effect = lower value 1.01 | locus YBL061C, strain skt5, stronger effect = lower value 1.01 | locus YBR009C, strain hhf1, stronger effect = lower value 1.01 | locus YBR021W, strain FUR4, stronger effect = lower value 0.956 | locus YBR023C, strain chs3, stronger effect = lower value 1.01 | locus YBR171W, strain sec66, stronger effect = lower value 1.02 | locus YBR229C, strain ROT2, stronger effect = lower value 1.01 | locus YBR231C, strain swc5, stronger effect = lower value 1 | locus YBR279W, strain paf1, stronger effect = lower value 1.02 | locus YCL011C, strain gbp2, stronger effect = lower value 1.01 | locus YCL016C, strain dcc1, stronger effect = lower value 1.01 | locus YCL029C, strain bik1, stronger effect = lower value 1.01 | locus YCL061C, strain MRC1, stronger effect = lower value 0.996 | locus YCL069W, strain vba3, stronger effect = lower value 1 | locus YCR088W, strain abp1, stronger effect = lower value 1 | locus YDL005C, strain med2, stronger effect = lower value 0.976 | locus YDL035C, strain GPR1, stronger effect = lower value 1.01 | locus YDL040C, strain nat1, stronger effect = lower value 1.01 | locus YDL074C, strain BRE1, stronger effect = lower value 1 | locus YDL101C, strain DUN1, stronger effect = lower value 1 | locus YDL134C, strain PPH21, stronger effect = lower value 1.01 | locus YDL185W, strain tfp1, stronger effect = lower value 1.02 | locus YDL192W, strain arf1, stronger effect = lower value 1 | locus YDR001C, strain nth1, stronger effect = lower value 0.995 | locus YDR069C, strain doa4, stronger effect = lower value 0.996 | locus YDR101C, strain arx1, stronger effect = lower value 1 | locus YDR137W, strain rgp1, stronger effect = lower value 1.04 | locus YDR150W, strain NUM1, stronger effect = lower value 1.01 | locus YDR159W, strain sac3, stronger effect = lower value 0.944 | locus YDR162C, strain NBP2, stronger effect = lower value 0.999 | locus YDR195W, strain ref2 1 | locus YDR297W, strain sur2, stronger effect = lower value 1.01 | locus YDR318W, strain mcm21, stronger effect = lower value 0.993 | locus YDR334W, strain swr1, stronger effect = lower value 0.984 | locus YDR335W, strain msn5, stronger effect = lower value 0.987 | locus YDR388W, stronger effect = lower value 1.01 | locus YDR392W, strain spt3, stronger effect = lower value 1.01 | locus YDR502C, strain sam2, stronger effect = lower value 0.993 | locus YEL003W, strain gim4, stronger effect = lower value 1.01 | locus YEL037C, strain rad23, stronger effect = lower value 1 | locus YEL061C, strain CIN8 (second series), stronger effect = lower value 0.996 | locus YEL061C, strain CIN8, stronger effect = lower value 1 | locus YER015W, strain faa2, stronger effect = lower value 1.01 | locus YER016W, strain bim1, stronger effect = lower value 1.01 | locus YER110C, stronger effect = lower value 1.02 | locus YER111C, strain swi4, stronger effect = lower value 1.01 | locus YER155C, strain BEM2 (second series), stronger effect = lower value 1.01 | locus YER155C, strain BEM2, stronger effect = lower value 0.999 | locus YER167W, strain BCK2, stronger effect = lower value 1.01 | locus YFR010W, strain ubp6, stronger effect = lower value 0.981 | locus YGL078C, strain dbp3, stronger effect = lower value 1 | locus YGL086W, strain mad1, stronger effect = lower value 1.01 | locus YGL167C, strain pmr1, stronger effect = lower value 1 | locus YGL173C, strain kem1, stronger effect = lower value 1.01 | locus YGL227W, strain vid30, stronger effect = lower value 1.02 | locus YGL240W, strain doc1, stronger effect = lower value 1 | locus YGL248W, strain PDE1, stronger effect = lower value 1 | locus YGL253W, strain hxk2, stronger effect = lower value 1.01 | locus YGR078C, strain PAC10, stronger effect = lower value 1 | locus YGR135W, strain pre9, stronger effect = lower value 0.988 | locus YGR229C, strain SMI1, stronger effect = lower value 0.994 | locus YGR252W, strain gcn5, stronger effect = lower value 1.02 | locus YHR013C, strain ard1, stronger effect = lower value 1.02 | locus YHR027C, strain rpn1, stronger effect = lower value 1.01 | locus YHR030C, strain SLT2, stronger effect = lower value 1.01 | locus YHR079C, strain IRE1 (second series), stronger effect = lower value 1 | locus YHR079C, strain IRE1, stronger effect = lower value 1.03 | locus YHR094C, strain hxt1, stronger effect = lower value 1 | locus YHR129C, strain ARP1, stronger effect = lower value 1.03 | locus YHR142W, strain chs7, stronger effect = lower value 1.05 | locus YHR200W, strain rpn10, stronger effect = lower value 1 | locus YIL066C, strain RNR3, stronger effect = lower value 1.02 | locus YIL073C, strain SPO22, stronger effect = lower value 1.05 | locus YIL125W, strain kgd1, stronger effect = lower value 1.01 | locus YIR030C, strain dcg1, stronger effect = lower value 1.01 | locus YJL092W, strain hpr5, stronger effect = lower value 1 | locus YJL095W, strain BCK1 (second series), stronger effect = lower value 1.01 | locus YJL095W, strain BCK1, stronger effect = lower value 1.01 and 1.05 | locus YJL115W, strain asf1, stronger effect = lower value 0.997 | locus YJL129C, strain trk1, stronger effect = lower value 1.02 | locus YJL134W, strain LCB3, stronger effect = lower value 1.01 | locus YJL154C, strain vps35, stronger effect = lower value 1.01 | locus YJL164C, strain tpk1, stronger effect = lower value 0.983 | locus YJL166W, strain qcr8, stronger effect = lower value 1.01 | locus YJL168C, strain set2, stronger effect = lower value 1.01 | locus YJL187C, strain SWE1 (second series), stronger effect = lower value 1.01 | locus YJL187C, strain SWE1, stronger effect = lower value 1 | locus YJR043C, strain POL32, stronger effect = lower value 1.02 | locus YJR066W, strain TOR1, stronger effect = lower value 0.976
